# Assay results taken from PubChem BioAssay AID2642 (Johns Hopkins Ion Channel Center, 2010).
# Out of some 310,000 compounds screened, about 3,900 (1.3%) were called active.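 The calls were made as follows: active = compounds whose thallium flux B-score, printed positive for inhibition, exceeds three library SD while starting fluorescence stays within three; inactive = the rest.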 Many of the other results were omitted from the sample, so actives are more common in it than they were.
# Target: Potassium voltage-gated channel subfamily KQT member 1 (Homo sapiens) (UniProt P51787)
# Assay: inhibitors of human KCNQ1 channel, primary screen, cell-based, thallium flux, high-throughput (AID 2642);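 also: channel opened by potassium depolarization with thallium stimulus after 20 min compound exposure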
# Conditions: CHO-K1 KCNQ1, FluxOR thallium flux fluorescence, at 10 µM; hits give high values
# Potassium voltage-gated channel subfamily KQT member 1 (Homo sapiens), sequence (P51787 whole entry, looked up): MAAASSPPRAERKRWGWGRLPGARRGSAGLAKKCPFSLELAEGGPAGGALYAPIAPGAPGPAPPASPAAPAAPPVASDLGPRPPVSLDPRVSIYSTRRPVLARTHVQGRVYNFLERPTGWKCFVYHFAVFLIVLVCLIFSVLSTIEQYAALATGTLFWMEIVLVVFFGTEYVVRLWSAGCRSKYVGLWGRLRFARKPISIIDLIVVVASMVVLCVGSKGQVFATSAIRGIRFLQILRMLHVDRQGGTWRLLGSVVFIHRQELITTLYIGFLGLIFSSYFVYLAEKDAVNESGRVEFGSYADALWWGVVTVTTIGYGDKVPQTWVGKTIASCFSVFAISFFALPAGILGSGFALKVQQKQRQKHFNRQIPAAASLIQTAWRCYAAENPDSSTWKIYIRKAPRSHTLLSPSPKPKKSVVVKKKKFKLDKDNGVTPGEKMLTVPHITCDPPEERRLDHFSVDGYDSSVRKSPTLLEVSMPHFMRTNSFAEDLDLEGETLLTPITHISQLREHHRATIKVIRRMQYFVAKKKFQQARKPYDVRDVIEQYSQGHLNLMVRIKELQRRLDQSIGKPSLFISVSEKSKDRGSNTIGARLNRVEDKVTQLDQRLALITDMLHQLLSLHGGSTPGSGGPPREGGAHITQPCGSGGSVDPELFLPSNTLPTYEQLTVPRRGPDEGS
row,Compound,B-score
1,CC12CN(NC(=O)c3ccc(Cl)cc3)C3(C#N)CC1CCC23C (stereo not given),inactive
2,CCCc1ccc(-c2c(C)sc(NC(=O)c3ccnn3C)c2C#N)cc1,inactive
3,COc1ccc(C)cc1NC(=O)Nc1ccccc1SC,inactive
4,CCOC(=O)c1ccc(NC(=O)CCn2c(=O)oc3ccccc32)cc1,inactive
5,CC1(C)NC(=O)N(CC(=O)Nc2cc(C(F)(F)F)cc(C(F)(F)F)c2)C1=O,inactive
6,COc1ccc(-c2oc3ncn(Cc4ccco4)c(=N)c3c2-c2ccc(OC)cc2)cc1,9 (active)
7,C=CCSc1nc(N)cc(=O)[nH]1,inactive
8,NC(=O)c1cc(-c2cccnc2)nc2ccc(Br)cc12,inactive
9,Cc1nc(N2CCN(c3ccccn3)CC2)c2c(C)c(C(=O)Nc3ccc(F)cc3)sc2n1,10 (active)
10,N#Cc1cccc(Nc2c3c(nc4ccccc24)CCCC3)c1,inactive
11,CC(=O)Oc1c(C(=O)c2nnc(C)o2)c(=O)n(Cc2ccccc2)c2ccccc12,inactive
12,CCOC(=O)C1CCN(C(=O)C2(NC(=O)Nc3cccc(F)c3)CCCCC2)CC1,inactive
13,CCOC(=O)c1sc(=S)n2c1[nH]c(=O)c1ccc(C(=O)OC)cc12,inactive
14,CC(C)(C)Oc1ncc(Br)c(OC(C)(C)C)n1,inactive
15,COC(=O)CN1C(=O)[C@H]2[C@@H](/C=C/c3ccccc3)N3C(=O)CN(Cc4ccccc4)C(=O)[C@@]3(Cc3ccccc3)[C@H]2C1=O,inactive
16,Cc1ccc(-c2noc(CC(c3ccccc3)c3ccccc3)n2)cc1,7 (active)
17,CC(C)CC(=O)N1CCN(Cc2ccccc2Br)CC1,inactive
18,CCOc1ccc(CN(Cc2ccco2)S(=O)(=O)c2ccc(-n3cnnn3)c(OC)c2)cc1,inactive
19,CCOC(=O)c1cnc(SC)nc1Sc1ccc(Cl)cc1Cl,6 (active)
20,Cc1nnc(SC(C(=O)c2ccccc2)c2ccccc2)[nH]c1=O (stereo not given),inactive
21,CCC(C)(C(=O)NC1CCCCC1)N(C)C(=O)c1ccc2c(c1)OCO2 (stereo not given),inactive
22,COc1ccc(S(=O)(=O)/N=C2\C=C(NS(=O)(=O)c3ccccc3)C(=O)c3ccccc32)cc1,6 (active)
23,Cc1cc(Cl)ccc1OCCCC(=O)Nc1cccc(-n2cnnn2)c1,inactive
24,COc1cccc(C(=O)Nc2nnc(S(=O)(=O)N(C)c3ccccc3)s2)c1,inactive
25,CSc1nsc(NC(=O)Nc2ccccc2)n1,inactive
26,NS(=O)(=O)c1ccc(NC(=S)NC(=O)c2cccc(Br)c2)cc1,inactive
27,O=C(NCCN1CCOCC1)c1ccc(/C=C2\Sc3ccccc3N(Cc3ccc(F)cc3)C2=O)cc1,10 (active)

row,Compound,B-score
1,Cc1ccc(-c2noc(CSc3nnc(-c4ccccc4)n3C)n2)cc1,inactive
2,COc1ccc(C2C=C(c3ccc(Br)cc3)Nc3nc(NS(C)(=O)=O)nn32)cc1 (stereo not given),inactive
3,O=C(Nc1cccc(F)c1)NC1CCCCCCC1,inactive
4,COC(=O)c1ccc(NCC(=O)c2ccccc2)cc1,inactive
5,Cc1ccc(S(=O)(=O)N2CCN(C)CC2)cc1,inactive
6,COc1ccc(C2CC(c3cccs3)=NN2c2ccc(F)cc2)cc1OC (stereo not given),inactive
7,Cc1ccc(-c2nn(-c3ccccc3)cc2CN(Cc2ccccc2)C(=O)CCC(=O)O)o1,inactive
8,COc1ccc(NC(=O)CNC(=O)Cn2ccc3ccccc3c2=O)c(OC)c1,inactive
9,Cc1nc(Nc2ccccc2F)c2nnn(Cc3ccccc3Cl)c2n1,inactive
10,CC(C)N(C(=O)c1ccc(-c2ccccc2F)cc1)C(C)C,inactive
11,CSCCC(NC(=O)COc1ccccc1)C(=O)OCCOc1ccc(Br)cc1 (stereo not given),inactive
12,Oc1c(Br)cccc1/C=N/Nc1c(F)c(F)c(F)c(F)c1F,7 (active)
13,CCCCCCCC[n+]1cccc(C(=O)N2c3c(nc(N)[nH]c3=O)NC(C)C2C)c1 (stereo not given),inactive
14,CCc1ccc(NC(=O)N2CCc3ccccc3C2)cc1,inactive
15,CC(=O)Nc1ccc(C(=O)N(C2=NC(C)CS2)c2ccc(Cl)cc2)cc1 (stereo not given),inactive
16,COc1ccccc1C(=O)NC(CCSC)C(=O)NNC(=O)c1csc(N2CCOCC2)n1 (stereo not given),inactive
17,CCn1c(/C=C/Nc2ccccc2)[n+](CC)c2ccc(C(=O)OCC(F)(F)F)cc21,9 (active)
18,O=C(Nc1ccccc1N1CCN(C(=O)c2ccccc2)CC1)c1ccco1,inactive
19,COCCNC(=O)CN(Cc1ccco1)C(=O)CCC(=O)Nc1nccs1,inactive
20,C=CCc1c(C)nc2cc(-c3ccccc3)[nH]n2c1=O,inactive
21,O=S(=O)(Nc1ccccc1Br)c1cccs1,inactive
22,CCC(CC)C(=O)N1CCN(c2cccc(C)c2C)CC1,inactive
23,O=C1c2cccc3c([N+](=O)[O-])ccc(c23)C(=O)N1CC1CCCO1 (stereo not given),6 (active)
24,NC(=O)C1CCN(C(=O)c2ccc3c(=O)n(Cc4cccc(Br)c4)c(=S)[nH]c3c2)CC1,inactive
25,CC(=O)Nc1ccc(NC(=O)c2ccc3c(c2)C(=O)N(c2ccccc2C)C3=O)cc1,inactive
26,Fc1ccccc1COc1cccc2cccnc12,inactive
27,COc1ccccc1CNC(=O)COn1nnc2ccc(S(=O)(=O)N3CCOCC3)cc21,inactive

row,Compound,B-score
1,COc1ccc(CCNCc2c(-c3ccccc3)n(C)c3ccccc23)cc1,7 (active)
2,CCCN(CCC)c1nc2c(C)cccn2c(=O)c1/C=C1/SC(=S)N(Cc2ccco2)C1=O,14 (active)
3,CN(C)/C=C(/C(=O)c1ccc(Cl)cc1)S(=O)(=O)c1ccccc1,inactive
4,CCSc1nsc(NC(=O)Nc2cccc(C(C)=O)c2)n1,10 (active)
5,Fc1cc(Br)ccc1NC(=S)Nc1cccnc1,7 (active)
6,C=CCn1c(-c2sc(-c3ccccc3)nc2C)n[nH]c1=S,inactive
7,Cc1nc(C(=O)Nc2ccc(Cl)cc2)sc1C1(C)CC(c2ccccc2)=NO1 (stereo not given),6 (active)
8,CCOn1c(SC(C)C)nc2ccccc2c1=O,inactive
9,COc1ccccc1C1CC(=O)n2c(nc(-c3ccccc3)c2-c2ccccc2)S1 (stereo not given),7 (active)
10,CSc1ccccc1NC(=O)c1cnc2sc(C)cn2c1=O,inactive
11,Cc1cc(Br)ccc1NC(=O)c1sc2ncn(CC(=O)N3CCN(c4ccccn4)CC3)c(=O)c2c1C,inactive
12,Cc1ccccc1C(=O)NNC(=O)CN1C(=O)c2ccccc2C1=O,inactive
13,S=C(NN=C1CCN(Cc2ccccc2)CC1)NC1CCCCC1,inactive
14,O=C(Nc1cccnc1)c1cc2cc(Br)ccc2oc1=O,inactive
15,CCOC(=O)c1[nH]ncc1CN1CCCC(C(=O)c2ccc(OC)cc2C)C1 (stereo not given),inactive
16,CCc1ccc2c(c1)C1(NN=C(c3ccccc3)S1)C(=O)N2 (stereo not given),11 (active)
17,Cc1csc(NC(=O)C2=COCCO2)n1,inactive
18,C=CCn1c(SCC(N)=O)nnc1-c1cc2c(s1)CCC(CC)C2 (stereo not given),inactive
19,CCc1nnc(NC(=O)CSc2nnc(COc3ccc(C#N)cc3)n2-c2ccccc2)s1,inactive
20,COc1ccc(Cl)cc1NC(=O)NCC1CCN(Cc2ccccc2F)CC1,inactive
21,Cc1c(Cl)cccc1NC(=O)[C@@]1(CC(=O)O)CC(/C=C/c2ccccc2)=NO1,inactive
22,Cc1ccc(OCC(=O)Nc2ccccc2C(=O)NC2CC2)cc1C,inactive
23,CN(Cc1ccc(F)cc1Cl)S(=O)(=O)c1cccs1,inactive
24,CCCCCCCCCCOC(=O)Cn1c(COc2cccc(OC)c2)[n+](C)c2ccccc21,8 (active)
25,CCC(C)[C@@H](C(=O)N1CCNCC1)n1cc(CCCCN)nn1 (stereo not given in full),inactive
26,CCOc1ccc(C(=O)NCC(=O)N2CCCCCCC2)cc1OCC,inactive
27,Cc1nc(NC(=O)C2CCCCC2)sc1C,inactive

row,Compound,B-score
1,CCOC(=O)N1CCN(CCC(=O)Nc2ccccc2)CC1,inactive
2,CCOC(=O)CC1COCCN1C(=O)c1cc(COc2ccc(F)c(F)c2)on1 (stereo not given),inactive
3,O=C(N/N=C/C=C/c1ccccc1)C1CC1(c1ccccc1)c1ccccc1 (stereo not given),inactive
4,COc1ccc2c(c1)CCc1cn3ncc(C#N)c3nc1-2,inactive
5,COc1ccc(-c2oc3ncnc(NCCCO)c3c2-c2ccc(OC)cc2)cc1,inactive
6,Cc1cc(C)c(NC(=S)N2CCCC2C(=O)O)c(C)c1 (stereo not given),inactive
7,CCc1nnc(NC(=O)CSc2nnc(Cc3ccccc3)n2-c2ccc(OC)cc2)s1,11 (active)
8,CC(=O)C(C)n1cnc2scc(-c3ccc(C)cc3)c2c1=O (stereo not given),inactive
9,CC(=O)c1ccccc1OCc1ccc(C(=O)c2ccccc2)cc1,9 (active)
10,O=C(c1c(F)cccc1F)N1CCN(c2ncc(Br)cn2)CC1,inactive
11,C/C(N)=C(/C#N)C(=O)COC(=O)c1cc(-c2ccc(C)cc2)nc2ccccc12,inactive
12,Cc1cccc(NC(=O)c2cccnc2Cl)n1,inactive
13,Cc1cccc(N2CCN(C(=O)c3cccc(N4C(=O)C5C6C=CC(C6)C5C4=O)c3)CC2)c1C (stereo not given),inactive
14,CCN(CC)CC(=O)Nc1sc2c(c1C(=O)c1ccccc1C)CCC2,8 (active)
15,S=C(Nc1cccc(Cl)c1)Nc1ccc2cn[nH]c2c1,inactive
16,O=C(NCc1ccncc1)NC12CC3CC(CC(C3)C1)C2,inactive
17,COc1cccc(NC(=O)CN(C)C(=O)CSCc2nc3scc(-c4cccs4)c3c(=O)[nH]2)c1,inactive
18,Nc1cc(OC(=O)c2ccccc2Br)nn1S(=O)(=O)c1ccccc1,inactive
19,CCCc1cc(=S)n2c([nH]c3ccccc32)c1C#N,8 (active)
20,CC1CCC(N2CC(=O)N(Cc3ccc4c(c3)OCO4)C(c3ccc(F)cc3)C2=O)CC1 (stereo not given),6 (active)
21,COc1ccc(C(=O)NC2CC(C)(C)Cc3c2cnn3-c2ccccc2C)o1 (stereo not given),inactive
22,S=C(NCc1ccc(Cl)cc1)NC1CCCCC1,inactive
23,COc1ccc(N(CC(=O)Nc2ccc(F)c(F)c2)S(=O)(=O)c2c(C)[nH]c(=O)[nH]c2=O)cc1,inactive
24,CC(=O)N1CCCc2cc(S(=O)(=O)N3CCCC(C(=O)N4CCN(c5cccc(Cl)c5)CC4)C3)ccc21 (stereo not given),8 (active)
